Here are results for 25 compounds from PubChem BioAssay (NCI).

Structures are written as SMILES. The panel holds about 83,000 compounds, 20% with a hit somewhere; the sample as a whole holds those more often.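 Cell lines were cultured in 96-well plates, exposed to a single compound concentration, and assessed for percent growth 48 hours later.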 A number with no mark means an inactive call. Activity calls are given as the source filed them. How the source made its calls: active means growth percent below 10; inactive means the rest.

In the experiment the test system is MDA-MB-468 breast. The experiment is described as follows: NCI-60 one-dose screen, 48 h (100 = growth as untreated, 0 = no growth, -100 = all killed). As to conditions: 10 µM unless noted.
Consider `COc1ccc(C/C(C)=C(\c2ccc(Cl)cc2)c2ccc(OCCN3CCCCCC3)cc2)cc1`, for which the growth is 70.9%.

As for `Cc1cn(C(C=O)OC(C=O)CO)c(=O)[nH]c1=O` (stereo not given), the growth was 113%.

For the compound `CNCCCNc1ccnc2cc(Cl)ccc12`, the growth is -85% (active).

On to `O=C(/C=C/c1ccccn1)c1ccccc1`, for which the growth was 21.3%.

With `N#CC1=C(N)Oc2c(sc3c(Br)cccc23)C1c1ccc([N+](=O)[O-])cc1` (stereo not given), the growth is 42.2%.

For `COc1ccc(NC2=C(Cl)C(=O)C(C)=C(C)C2=O)cc1OC`, the growth is -38.8% (active).

In the case of `COc1ccc(C(=O)Cn2c(C(=O)c3ccc(Cl)cc3)nc3ccccc32)cc1`, the growth was 63.9%.

With `COc1ccc(Cn2c(Br)c3c(c2Br)-c2nc(NC(=O)c4ccc(OC)cc4)sc2CC3)cc1`, the growth is 83.5%.

`COc1ccc(S(=O)(=O)N2CC3(COC3)C2)cc1NC(=O)c1[nH]c(C)c2c1CCCCC2=O`: the growth is 22.2%.

For the compound `Cc1ccc(C(=O)N2C/C(=C/c3ccc(F)cc3)C(=O)/C(=C/c3ccc(F)cc3)C2)cc1`, the growth was 79.5%.

In the case of `CCN(CC)c1ccc2nc3ccc(N=Nc4ccc(O)cc4)cc3[n+](-c3ccccc3)c2c1`, the growth was -60.7% (active).

In the case of `O=c1oc2c(cnc3ccccc32)cc1-c1cccs1`, the growth was 107%.

For the compound `Cn1cc(-c2csc(-c3c[nH]c4ccc(F)cc34)n2)c2ccnc(Cl)c21`, the growth was 15%.

Regarding `COc1cc(-c2c(C#N)c(N)n3c(nc4ccccc43)c2C#N)cc(Br)c1OC`, the growth is 36.5%.

For `COc1ccccc1N1C(=N)S/C(=C\c2ccc(OCc3ccccc3F)cc2)C1=O`, the growth is 5.85% (active).

As to `NS(=O)(=O)Oc1ccc(NC(=O)C2CCCCCC2)cc1`, the growth was 109%.

Regarding `COc1cc2ncnc(Nc3ccc(F)c(Cl)c3)c2cc1OCC(=O)N1CCCCC1`, the growth was -41.9% (active).

Take `Cc1ccc2c(c1)C(C)Cc1c(ncnc1-n1cnc3ccccc31)N2C` (stereo not given): the growth was 30.8%.

In the case of `N[C@H]1CCC[C@@H]1NCCCCN1C(=O)c2cccc3cc([N+](=O)[O-])cc(c23)C1=O`, the growth is 38.8%.

Turning to `O=C(Nc1ccc(F)c(F)c1)c1cc(-c2ccc(F)cc2F)ccc1O`, the growth was -8.51% (active).

On to `CC1=NC2=Nn3c(c4cnn(-c5ccccc5)c4n/c3=N\N)NN2C(c2ccccc2)=C1`, for which the growth was 73.9%.

Regarding `CC1(C)CC[C@]2(CO)CC[C@]3(C)[C@H](CC[C@@H]4[C@@]5(C)CC[C@H](O)C(C)(C)[C@@H]5CC[C@]43C)[C@H]2[C@H]1O`, the growth is 101%.

Take `CS(=O)(=O)c1ccc(/C=C\C(=O)O)cc1`: the growth is 93.6%.

For `COc1cc(Cl)cc(-c2nn(-c3cccc(NC(=O)c4ccc(N5CCOCC5)c(C(F)(F)F)c4)c3)cc2-c2ccncc2)c1`, the growth is 50.2%.

Regarding `CCCCCCCCCCCCC1C/C=C\CCCC(=O)O1` (stereo not given), the growth is 127%.
